DT40 TDP1 no CPT – qHTS for Inhibitors of human tyrosyl-DNA phosphodiesterase 1 (TDP1): qHTS in cells in absence of CPT | DT40 Tdp1-/- hTDP1 cells, no CPT, ATP luminescence, 48 h | Potency, µM (top dose mostly 46.2 µM), inactives show top-dose activity change, negative = growth inhibition, hits mostly inhibitors | 420,000 compounds, 15% hits | AID 686978, 2013; note: potency is the fitted concentration of half-maximal effect; nearly all actives have a fitted effect of over 55% in size
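Growth of hTDP1-complemented DT40 Tdp1-knockout cells is measured by ATP luminescence after at least 48 hr compound exposure at 37 °C, with DMSO substituting for the 20 nM CPT used in the parallel screen.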
HT1080NT lethal – kills 2HG-producing HT-1080-NT fibrosarcoma cells | 360,000 compounds, 1.6% hits | Potency, µM (highest dose often 46.1 µM), for the others: at the highest dose activity, negative = less viability, most hits filed as cytotoxic | HT-1080-NT fibrosarcoma viability, CellTiter-Glo ATP luminescence, 48 h;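 note: NT is the 2HG producing partner of a matched IDH1 knockdown line; potency is the fitted concentration of half-maximal effect; 0% = DMSO-treated cells and -100% = media-only wells without cells; nearly all actives have a fitted effect of over 55% in size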
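Compounds were tested in concentration-response format on HT-1080-NT cells for 48 hours at 37 degrees C. Cell viability came from CellTiter-Glo luminescence; curves were classified by r2, response magnitude and activity.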
DT40 TDP1 CPT – growth inhibition of DT40 Tdp1-/-;hTDP1 cells with camptothecin (screen for TDP1 inhibitors); chicken DT40 Tdp1-/-;hTDP1 cells + 20 nM CPT, ATP luminescence, 48 h; Potency, µM (doses to about 46.2 µM), for the others: at the highest dose activity change, negative = growth inhibition, most hits filed as inhibitors; 420,000 compounds, 12% hits; AID 686979; note: potency is the fitted concentration of half-maximal effect; nearly all actives have a fitted effect of over 55% in size
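Chicken DT40 Tdp1-/- cells complemented with human TDP1, 400 cells/well, exposed to compounds plus 20 nM camptothecin for at least 48 h at 37 C; viability read as ATP content by CellTiter-Glo luminescence.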
HT1080 IDH1KD tx – HT-1080 IDH1 knockdown cell toxicity (counter line) | HT-1080 IDH1 knockdown viability, ATP luminescence, 48 h | 360,000 compounds, 2% hits | AID 686971 | Potency, µM (highest dose often 46.1 µM), without a hit: at the top dose activity, negative = toxicity, hits mostly cytotoxic;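 note: potency is the fitted concentration of half-maximal effect; 0% = DMSO wells and -100% = cell-free medium wells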
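After a 2 h attachment period, IDH1KD HT-1080 cells took pin-transferred compound for 48 h at 37 °C; ATP-based luminescence after 10 min room-temperature reagent incubation reported viability.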
ELG1 repair inh – inhibitors of ELG1-dependent DNA repair in HEK293T cells | HEK293T ELG1-luciferase reporter, luminescence, 16 h; DNA damage induced by 5-fluorouridine | Potency, µM (titrated, usually from 46.1 µM), inactives show top-dose activity change, negative = inhibition, actives largely listed as inhibitors | 330,000 compounds, 2.3% hits; note: potency is the fitted concentration of half-maximal effect; nearly all actives have a fitted effect of over 55% in size
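HEK293T cells expressing luciferase-tagged ELG1 (2,000/well) received 5-Fluorouridine plus compound or DMSO for 16 hr at 37 °C. Luciferase was read by ONE-Glo luminescence after 30 min at room temperature.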
IL1B secr inh – inflammasome signaling inhibition, IL-1 beta readout | THP-1 LPS/ATP IL-1B secretion, AlphaLISA, 16 h; stronger effect = lower value | activity change, % at 57.5 µM | 360,000 compounds, 4.7% hits; in the data active = activity change below about -50%; inconclusive = mostly about -30% to -49%
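THP-1 cells pretreated 1 hr with compounds (up to 57.5 uM final), then stimulated with LPS (250 ng/mL final) plus ATP (1.25 mM final); secreted IL-1B measured by AlphaLISA after 16 hr, decreased signal indicating inhibition.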
* marks the source's active call; other numbers are inactive results; u = inconclusive; x = no result given; [ ] = dose if it differs, or a comment. This is a sample that favours compounds with a hit; in the whole collection about 19% have one here. Unless noted, calls come from the whole dose curve; as a rule, active = well fitted curve in the direction sought with a large enough effect; inconclusive = small, poorly fitted or top-dose-only effect, or another doubt; inactive = no such curve, though single readings can be large; an effect the other way counts as inactive or inconclusive. Unless noted, % is set by controls: 0 for no effect and ±100 for the full control effect.

SMILES	DT40 TDP1 no CPT	HT1080NT lethal	DT40 TDP1 CPT	HT1080 IDH1KD tx	ELG1 repair inh	IL1B secr inh
O=S(=O)(c1ccccc1)c1nc(-c2ccccc2)oc1N1CCCCC1	16.4µM*	-2.0%[9.24 µM]	u	-8.4%	6.6%	u
CCOC(=O)c1c(-c2cccs2)csc1NC(=O)CNCCN1CCOCC1	x	x	x	x	-10.5%	x
CN1/C(=C\C(=O)c2cccnc2)C(C)(C)c2ccccc21	u	22.0%	-63.9%	20.8%	-0.1%	13.7
Cc1cccc(N2CCN(C(=O)CSCc3c(C)noc3C)CC2)c1C	7.31µM*	3.9%	20.6µM*	u	9.9%	-14.3
COC(=O)c1ccccc1NC(=O)CCC(=O)N1CCOc2ccccc21	-28.9%	x	-20.4%	x	x	x
CCCS(=O)(=O)Nc1cc2c(cc1NCc1ccccc1)n(C)c(=O)n2C	u	x	9.2µM*	x	x	x
COc1cccc(C2CC(c3ccc(Cl)cc3Cl)Nc3nc(N)nn32)c1 (centres undefined)	23.1µM*	-15.8%	u	-17.1%	14.6%	16.1
CCOC(=O)C1(C(N)=O)OC1(c1ccc(Cl)cc1)c1ccccc1Cl (centres undefined)	-16.3%	-1.6%	3.4%	0.7%	x	8.1
O=C(NCCc1ccccc1)c1ccc(Cn2c(SCc3ccc(F)cc3)nc3cccnc32)cc1	-28.9%	x	u	x	x	x
Cc1nnc2n(Cc3ccccc3)c(=O)c3c4c(sc3n12)CCCC4	x	x	x	x	2.7%	x
COC(=O)[C@]12CCCCC=C1N(CCc1ccc(OC)c(OC)c1)C(=O)[C@H](CC(=O)N1CCN(C(=O)C3CC3)CC1)C2	-26.2%	13.6%	-24.1%	12.5%	x	-20.7
O=C(N/N=C/c1cccc(OCc2ccccc2)c1)c1ccc(Br)cc1	18.4µM*	-14.2%	u	-3.2%	u	8.6
OC(c1cccc(Cl)c1)c1nc(-c2cnc3ccccc3c2)cs1 (centres undefined)	13µM*	u	25.9µM*	u	x	-5.5
COc1cccc(C(=O)OC(C)C(=O)NCC2CCCCC2)c1 (centres undefined)	-0.7%	-0.2%	10.4%	11.4%	-3.2%	30.1
Cc1c(C(C)C)c(=O)n(-c2ccc(S(=O)(=O)NC(C)C)cc2)n1C	13µM*	4.8%	u	-24.5%	-10.4%	43.5
CC1=NN(c2ccc([N+](=O)[O-])cc2)C(=O)C1[N+](=O)[O-] (centres undefined)	-25.8%[9.04 µM]	x	-27.6%[9.04 µM]	x	x	x
O=C(COC(=O)CNC(=O)c1ccc2c(c1)OCO2)Nc1ncc(Cl)cc1Cl	10.5%	-1.0%	7.5%	-1.2%	u	-15.1
CC(=O)c1ccc(N2CCN(c3ccc(S(=O)(=O)NCCCN(C)C)cc3[N+](=O)[O-])CC2)cc1	23.1µM*	2.1%	23.1µM*	-19.9%	-21.9%	-19.1
O=C1N[C@@H](Cc2cn(S(=O)(=O)c3ccc([N+](=O)[O-])cc3)c3ccccc23)C(=O)N[C@H]1Cc1ccccc1	u	-14.2%	20.6µM*	-9.9%	x	-22.6
COc1ccccc1C(=O)N/C(=C/c1cccc([N+](=O)[O-])c1)C(=O)Nc1cccc(C(=O)O)c1	u	22.5%	20.6µM*	15.6%	u	-7.6
O=C(NCCc1ccccc1)C1CCCN(S(=O)(=O)c2cccc3nonc23)C1 (centres undefined)	u	-3.8%	-13.5%	-6.8%	-9.6%	-4.4
COC(=O)[C@@]12C[C@@H](CC(=O)NCc3ccc(C)o3)C(=O)N(Cc3ccccc3)C1=CCC(C)(C)C2	u	-12.6%	u	-18.6%	x	-4.7
COc1cc(C(=O)NCC2CCCCC2)ccc1OCc1c(C)noc1C	19.0%	8.6%	-8.2%	7.9%	u	8.0
Cc1ccccc1-c1ncc(CN2CCN(C3CCCC3)C(CCO)C2)cn1 (centres undefined)	-10.5%	2.9%	-10.4%	-0.9%	-11.0%	5.9
CC(C)Cc1ccc(S(=O)(=O)N2CCC(c3ccncc3)CC2)cc1	7.31µM*	x	9.2µM*	x	x	x
SMILES	DT40 TDP1 no CPT	HT1080NT lethal	DT40 TDP1 CPT	HT1080 IDH1KD tx	ELG1 repair inh	IL1B secr inh
CC(C)N1CCC(C)(C(=O)Nc2ccc(-n3cccc3)cc2)C1 (centres undefined)	u	0.6%	u	0.0%	x	-17.0
CCCCCNC(=O)c1ccc2c(c1)nc(C)n2-c1cccc(C)c1	u	x	14.6µM*	x	x	x
CC1(C)CC(=O)N(c2ccc(Cl)cc2Cl)C(=O)C1	-14.1%	-2.0%	-0.3%	-10.7%	-2.0%	-25.2
COCCn1c(=O)c(-c2ccc(F)cc2)nc2cnc(OCc3ccccc3)nc21	-7.5%	x	0.7%	x	x	x
Cc1cccc2sc(NNC(=O)C3=COCCO3)nc12	u	-15.4%	13µM*	-11.3%	8.3%	-5.3
Cc1ccccc1/C=C1\Oc2ccccc2C1=O	u	-3.9%	u	-1.5%	u	-15.5
CN(CC(=O)Nc1cc(Cl)ccc1-n1cncn1)Cc1ccccc1N1CCOCC1	u	-14.8%	23.1µM*	-2.4%	x	3.3
COc1ccc(CNC(=O)CCC2N=C3c4ccccc4N=C(SCC(=O)NCCc4ccc(OC)c(OC)c4)N3C2=O)cc1 (centres undefined)	u	x	-21.7%	x	x	x
Cc1ccc2nc(SCc3nc(-c4ccc(Cl)cc4)no3)[nH]c2c1	23.1µM*	x	16.4µM*	x	x	x
COC(=O)C1=C(CS(=O)(=O)c2ccc(C)cc2C)NC(=O)NC1c1ccc(C)cc1 (centres undefined)	-3.2%	x	-1.0%	x	x	x
CCOc1ccc(OCC)c(NS(=O)(=O)c2cc(Br)cc3c2N(C(C)=O)C(C)C3)c1 (centres undefined)	13µM*	x	u	x	x	x
Brc1ccc(Nc2c3c(nc4nncn24)CCC3)cc1	18.4µM*	x	u	x	x	x
Cc1cc(C(=O)CSc2nc(N)cc(=O)[nH]2)c(C)n1CCc1ccc(F)cc1	11.6µM*	-0.5%	18.4µM*	25.9µM*	u	-9.0
CN(Cc1ccccc1C(F)(F)F)C(=O)C1CCC(=O)N(CC2CCCCC2)C1 (centres undefined)	-12.5%	2.9%	-23.5%	-2.2%	x	8.5
COc1ccc(-c2nc(NC(=O)c3ccc(OCC(=O)N4CCOCC4)c(OC)c3)sc2C)cc1	18.4µM*	-6.3%	23.1µM*	-13.5%	u	-1.0

From PubChem
